Results reported in the supplement of paper PMC6411743.
± gives the standard deviation of the averaged measurements. Targets with the largest changes are over-represented here; the source holds about 5,400 in all.

Biological target: T1, ACLY (UniProt P53396)
T1 sequence (whole entry): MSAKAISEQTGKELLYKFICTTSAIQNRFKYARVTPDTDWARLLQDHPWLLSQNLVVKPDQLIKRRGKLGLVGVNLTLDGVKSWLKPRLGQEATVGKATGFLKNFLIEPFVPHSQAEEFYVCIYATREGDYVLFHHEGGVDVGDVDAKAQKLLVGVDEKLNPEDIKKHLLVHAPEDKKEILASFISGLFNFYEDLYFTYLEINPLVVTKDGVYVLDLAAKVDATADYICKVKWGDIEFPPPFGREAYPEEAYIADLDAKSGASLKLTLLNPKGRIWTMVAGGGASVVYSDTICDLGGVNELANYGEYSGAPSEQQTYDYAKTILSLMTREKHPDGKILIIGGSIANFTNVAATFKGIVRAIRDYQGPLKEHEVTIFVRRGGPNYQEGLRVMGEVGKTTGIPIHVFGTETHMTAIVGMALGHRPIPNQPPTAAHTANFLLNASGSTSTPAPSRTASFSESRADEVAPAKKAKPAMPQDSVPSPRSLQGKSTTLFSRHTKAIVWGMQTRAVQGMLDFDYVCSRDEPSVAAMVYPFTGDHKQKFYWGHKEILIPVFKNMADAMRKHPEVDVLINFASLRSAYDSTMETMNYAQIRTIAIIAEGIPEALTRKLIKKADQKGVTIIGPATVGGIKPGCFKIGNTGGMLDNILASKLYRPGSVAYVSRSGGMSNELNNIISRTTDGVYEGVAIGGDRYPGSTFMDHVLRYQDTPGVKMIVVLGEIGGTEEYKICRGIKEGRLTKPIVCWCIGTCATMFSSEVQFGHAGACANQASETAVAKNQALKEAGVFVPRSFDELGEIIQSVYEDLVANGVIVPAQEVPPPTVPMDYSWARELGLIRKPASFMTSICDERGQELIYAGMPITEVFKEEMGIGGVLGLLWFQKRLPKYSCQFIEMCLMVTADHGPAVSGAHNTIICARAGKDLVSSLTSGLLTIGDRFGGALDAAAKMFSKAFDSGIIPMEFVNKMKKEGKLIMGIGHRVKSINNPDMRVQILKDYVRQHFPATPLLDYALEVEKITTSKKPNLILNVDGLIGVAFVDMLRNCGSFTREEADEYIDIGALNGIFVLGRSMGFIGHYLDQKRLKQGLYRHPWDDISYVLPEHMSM
Experiment: NP40-soluble protein abundance relative to vehicle (solubility fold change) (ratio); higher = more soluble protein in presence of GTP
Procedure: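 Solubility proteome profiling in Jurkat crude lysate. Lysate was treated with Mg-GTP (0.1-10 mM) for 10 min at room temperature and 3 min at 37 °C, then solubilised with 0.8% NP40 and benzonase, followed by ultracentrifugation. Proteins were quantified by TMT10 LC-MS/MS; the value is the NP40-soluble abundance relative to the NP40-processed vehicle, from 3 independent experiments.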

Nc1nc2c(ncn2[C@@H]2O[C@H](COP(=O)(O)OP(=O)(O)OP(=O)(O)O)[C@@H](O)[C@H]2O)c(=O)[nH]1 [guanosine triphosphate]
NP40-soluble protein abundance (concentration: 0.1mM): 1.06 ± 0.044
NP40-soluble protein abundance (concentration: 0.5mM): 1.08 ± 0.088
NP40-soluble protein abundance (concentration: 1mM): 0.972 ± 0.084
NP40-soluble protein abundance (concentration: 2mM): 0.968 ± 0.11
NP40-soluble protein abundance (concentration: 4mM): 0.991 ± 0.084
NP40-soluble protein abundance (concentration: 6mM): 0.963 ± 0.11
NP40-soluble protein abundance (concentration: 8mM): 0.97 ± 0.065
NP40-soluble protein abundance (concentration: 10mM): 0.906 ± 0.07
